# In PubChem BioAssay (NCATS):
# Results filed as inconclusive are left out. A number with no mark means an inactive call. Calls of active or inactive are those of the source. Calls come from the whole dose curve; as a rule, active = well fitted inhibition curve with a large enough effect; inconclusive = small, poorly fitted or top-dose-only effect; inactive = flat fitted curve, though single readings scatter.
# Tested on: JCK
# Experiment: qHTS profiling for inhibitors of Plasmodium falciparum proliferation (AID 504749); note: nearly all actives have a fitted effect of over 60% in size;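 for activity, negative = inhibition: 0% = DMSO vehicle and full inhibition = artemisinin control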
# Conditions: P. falciparum in erythrocytes, SYBR Green DNA, 72 h; series mostly up to 28.7 µM; activity, negative = inhibition: at the top concentration
# In short: (§1)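 P. falciparum-infected erythrocytes (0.3% parasitemia, 2.5% hematocrit final) were exposed to compounds for 72 h at 37 C in 5% CO2, then lysed with SYBR Green buffer overnight at room temperature; parasite DNA fluorescence was normalized to artemisinin and DMSO controls.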
# Potency is the fitted concentration of half-maximal effect.
SMILES,"activity, negative = inhibition [%]",Potency
O=C(OC[C@@H]1O[C@@](O)(COC(=O)c2cccnc2)[C@H](OC(=O)c2cccnc2)[C@H]1OC(=O)c1cccnc1)c1cccnc1,-2.64,–
O=[N+]([O-])O[C@H]1CO[C@H]2[C@@H]1OC[C@H]2O,-6.03,–
COc1cccc(OC)c1C(=O)NC1C(=O)N2C1SC(C)(C)C2C(=O)O (stereo not drawn),-5.33,–
NC[C@@H]1O[C@H](OC2[C@@H](CO)O[C@@H](OC3[C@H](O)[C@H](N)C[C@H](N)[C@H]3OC3O[C@H](CO)[C@@H](O)[C@H](O)[C@@H]3N)[C@H]2O)C(N)[C@H](O)[C@@H]1O (stereo partly drawn),-2.59,–
Cc1ccc(S(=O)(=O)NC(=O)NC(C)Cc2ccccc2)cc1 (stereo not drawn),8.64,–
OCCOC[C@H]1O[C@H](OCCO)[C@H](OCCO)[C@@H](OCCO)[C@@H]1OCCO (tested in a mixture with another compound),3.34,–
C[S+](C)CC[C@H](N)C(=O)O,-10.5,–
CC[C@@H]1/C=C(\C)C[C@H](C)C[C@H](OC)[C@H]2O[C@@](O)(C(=O)C(=O)N3CCCC[C@H]3C(=O)O[C@H](/C(C)=C/[C@@H]3CC[C@H](Cl)[C@H](OC)C3)[C@H](C)[C@@H](O)CC1=O)[C@H](C)C[C@@H]2OC,2.76,–
NC(=O)C1CC2(NC(=O)NC2=O)c2cc(F)ccc2O1 (stereo not drawn),-17.2,–
CN1[C@@H]2CC[C@@H]1CC(OC(=O)[C@H](CO)c1ccccc1)C2 (stereo partly drawn),–,15.8 µM (active)
CC[C@@]1(O)C[C@H](O[C@H]2C[C@@H](N(C)C)[C@@H](O[C@H]3C[C@@H](O)[C@@H](O[C@H]4CCC(=O)[C@@H](C)O4)[C@@H](C)O3)[C@@H](C)O2)c2c(cc3c(c2O)C(=O)c2c(O)cccc2C3=O)[C@H]1C(=O)OC,–,0.126 µM (active)
CCCCCCCCCCCC(=O)OCC(O)C1OCC(O)C1O (stereo not drawn),12.1,–
C/C1=C2/[N-]C(C(CC(N)=O)[C@@]2(C)CCC(=O)NCC(C)OP(=O)([O-])O[C@H]2[C@@H](O)[C@@H](n3cnc4cc(C)c(C)cc43)O[C@@H]2CO)[C@]2(C)N=C(/C(C)=C3N=C(/C=C4N=C1C(CCC(N)=O)C\4(C)C)[C@@H](CCC(N)=O)[C@]\3(C)CC(N)=O)[C@@H](CCC(N)=O)[C@]2(C)CC(N)=O.CC(=O)O.[Co] (stereo partly drawn),10.9,–
CC1(C)OC[C@@H]2O[C@@]3(C(=O)O)OC(C)(C)O[C@@H]3[C@@H]2O1,3,–
Cc1ccccc1N1C(=O)c2cc(N)ccc2N/C1=C\F,1.44,–
CCC(C(=O)O)C1OC(C(C)C(O)C(C)C(=O)C(CC)C2OC3(C=CC(O)C4(CCC(C)(C5CCC(O)(CC)C(C)O5)O4)O3)C(C)CC2C)C(C)CC1C (stereo not drawn),–,0.199 µM (active)
O=C1C(I)=CC(=C(c2cc(I)c(O)c(I)c2)c2ccccc2C(=O)O)C=C1I,-13.4,–
NC(=O)NC(CCC(=O)O)C(=O)O (stereo not drawn),-3.4,–
COC1CC2CCC(C)[C@](O)(O2)C(=O)C(=O)N2CCCCC2C(=O)OC(C(C)CC2CCC(O)C(OC)C2)CC(=O)C(C)/C=C(/C)C(O)C(OC)C(=O)C(C)CC(C)C=CC=C/C=C\1C (stereo partly drawn),–,10 µM (active)
CC(=O)OCC(=O)[C@@]1(O)CCC2C3C[C@H](C)C4=CC(=O)C=CC4(C)C3C(O)CC21C (stereo partly drawn),3.47,–
CN[C@H](C)CCC=C(C)C,–,0.355 µM (active)
CC1(C)C2CC[C@]1(C)[C@@H](O)C2,8.03,–
OCC1O[C@H](Oc2ccc(O)cc2)C(O)C(O)C1O (stereo partly drawn),7.51,–
Nc1nc(F)nc2c1ncn2[C@@H]1O[C@H](CO)[C@@H](O)[C@H]1O,2.32,–
CC1OC(OC2CCC3(C)C(CCC4C3CC(O)C3(C)C(C5=CC(=O)OC5)CCC43O)C2)CC(O)C1OC1CC(O)C(OC2CC(O)C(OC3OC(CO)C(O)C(O)C3O)C(C)O2)C(C)O1 (stereo not drawn),-15.1,–
CC1OC(OCC2OC(Oc3c(-c4ccc(OCCO)c(OCCO)c4)oc4cc(OCCO)cc(O)c4c3=O)C(O)C(O)C2O)[C@@H](O)C(O)C1O (stereo partly drawn),-3.47,–

# Tested on: N140
# Experiment: as above
# Conditions: P. falciparum in erythrocytes, SYBR Green DNA, 72 h; series mostly up to 28.7 µM; activity, negative = inhibition: at the top concentration
# In short: as §1
SMILES,"activity, negative = inhibition",Potency
CCCCCCCCCCCCCCCC(=O)OC[C@H](O)[C@H]1OC[C@@H](O)[C@@H]1O,4.3%,–
CCCCC(=O)OCC(=O)[C@]1(O)Cc2c(O)c3c(c(O)c2[C@H](OC2CC(NC(=O)C(F)(F)F)C(O)C(C)O2)C1)C(=O)c1c(OC)cccc1C3=O (stereo partly drawn),–,2 µM (active)
C[C@H]1OC(OC2C(O)[C@@H](O)C(OC3C(O)[C@@H](O)C(O)O[C@@H]3CO)O[C@@H]2CO)[C@H](O)C(O)C1N[C@H]1C=C(CO)[C@@H](O)[C@H](O)C1O (stereo partly drawn),7.12%,–
CCN(CC)CC(=O)Nc1c(C)cc(C)cc1C,5.57%,–
CC(=O)N[C@H]1[C@H](O[C@@H]2c3ccc(c(Cl)c3)Oc3cc4cc(c3O[C@@H]3O[C@H](CO)[C@@H](O)[C@H](O)C3C)Oc3ccc(cc3Cl)C[C@H]3NC(=O)[C@@H](N)c5ccc(O)c(c5)Oc5cc(O)cc(c5)[C@H](NC3=O)C(=O)N[C@H]4C(=O)N[C@H]3C(=O)N[C@@H]2C(=O)N[C@@H](C(=O)O)c2cc(O)cc(O[C@H]4O[C@H](CO)[C@@H](O)C(O)[C@@H]4O)c2-c2cc3ccc2O)O[C@H](CO)[C@@H](O)[C@@H]1O (stereo partly drawn),11.8% [at 12.8 µM],–
NC(=O)c1ncn(C2OC(CO)C(O)C2O)c1N (stereo not drawn),11.4%,–
C[C@H]1[C@@H](OC(=O)CCC(=O)O)OC2OC3(C)CC[C@H]4[C@H](C)CC[C@@H]1[C@@]24OO3 (stereo partly drawn),–,0.0032 µM (active)
